# Test results taken from PubChem BioAssay AID504692 (The Scripps Research Institute Molecular Screening Center, 2011).
# Among all 340,000 compounds or so, about 2,000 (0.59%) were called active. The full list was thinned out, with actives kept by preference. A number with no mark means an inactive call. Cut-off read from the data, not from the text of the source: active = activation mostly above about 9.5% (no sharp cut-off); inactive = mostly below about 7.6%.
# Biological target: 5-hydroxytryptamine receptor 5A (Homo sapiens) (UniProt P47898)
# Experiment: activation of human 5-HT5A receptor – cell-based, luminescence, full-deck HTS, counter-screen for OPRM1-OPRD1 heterodimer agonist project, primary screen (AID 504692);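 note: 0% = cells with vehicle only and 100% = reference agonist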
# Conditions: HTR5A agonist assay, at 9.3 µM, stronger effect = higher value
# Chain of 5-hydroxytryptamine receptor 5A (Homo sapiens) (P47898 whole entry, looked up): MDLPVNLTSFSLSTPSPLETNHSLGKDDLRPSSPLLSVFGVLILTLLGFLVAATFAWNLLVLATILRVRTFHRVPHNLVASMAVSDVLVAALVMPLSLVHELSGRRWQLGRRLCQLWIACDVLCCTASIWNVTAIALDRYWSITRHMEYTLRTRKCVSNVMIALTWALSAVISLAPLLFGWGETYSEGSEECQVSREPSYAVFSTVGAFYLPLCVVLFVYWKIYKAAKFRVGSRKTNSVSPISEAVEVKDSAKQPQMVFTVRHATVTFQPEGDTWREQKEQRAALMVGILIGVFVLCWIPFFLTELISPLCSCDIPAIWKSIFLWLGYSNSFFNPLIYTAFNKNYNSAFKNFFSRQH
row,Compound,activation
1,Cc1nn(CC(=O)Nc2ccc3c(c2)OCO3)c(C)c1[N+](=O)[O-],6.4%
2,CC1(C)Cc2cccc(OCC(N)=O)c2O1,-7.5%
3,COc1ccc(C/C(N)=N/OC(=O)c2ccco2)cc1OC,1.65%
4,C[C@@H](CN1CCC[C@H]1CN1C(N)=NC[C@@H]1Cc1ccccc1)N1C[C@@H](Cc2ccccc2)N(CCCC2CCCC2)C1=N,-7.1%
5,CCOc1cc(N2CCOCC2)c(OCC)cc1NC(=O)c1ccc(C)s1,0.66%
6,COc1ccc(C(=O)NC(=S)Nc2ccccc2N2CCN(S(C)(=O)=O)CC2)cc1OC,-1.57%
7,COc1ccc(CCNS(=O)(=O)c2cccc([N+](=O)[O-])c2)cc1,9%
8,O=C(CCc1c[nH]c2ccccc12)NCCOc1ccccc1,0.78%
9,CCc1nnc(NC(=O)CSCc2cc(=O)n3cc(C)sc3n2)s1,-1%
10,COc1ccc(COC(=O)NC(C(=O)O)c2ccccc2)cc1 (stereo not given),-0.04%
11,CCCCCN(C(=O)NC(=O)Nc1ccccc1OC)S(C)(=O)=O,-1.57%
12,CC1(C)Cc2cccc(OCC(=O)NCc3ccccc3)c2O1,0.71%
13,Cc1ccc(C(=O)Nc2ccc3c(c2)OCCO3)cc1S(=O)(=O)N1CCOCC1,0.67%
14,COc1ccc(CCn2ccc(O)c(Cc3ccc(Cl)cc3Cl)c2=O)cc1OC,-0.18%
15,CN(Cc1ccccc1)C(=O)c1cccc(C(=O)N(C)Cc2ccccc2)c1,-0.63%
16,CN(C)CCCO/N=C(\c1ccccc1)c1ccncc1,7.85%
17,O=c1cc(CO)oc(C(Nc2cccc([N+](=O)[O-])c2)c2ccccn2)c1O (stereo not given),0.87%
18,C/C(=N\NC(=S)NC1CCCCC1)c1ccc(C)o1,6.64%
19,O=S(=O)(NN=C1CCCCCCC1)c1ccc(Br)cc1,9.89% (active)
20,NC(=O)c1ncn([C@@H]2O[C@H](CNCc3cnc(N4CCOCC4)s3)[C@@H](O)[C@H]2O)n1,-1.96%
21,CCCNC(=S)N1CCCC(c2nc3ccccc3[nH]2)C1 (stereo not given),2.29%
22,Cc1c(C(=O)OCC(=O)N(CCC#N)c2ccccc2)oc2c1ccc1ccccc12,53% (active)
23,CSc1ccc(S(=O)(=O)NCc2ccc(Cl)cc2)cc1,10.3% (active)
24,Cn1cc([N+](=O)[O-])c(C(=O)Nc2ccc3c(c2)OCCO3)n1,-1.8%
25,Cc1ccc(C(=O)N/C(=C/c2ccco2)C(=O)NCCc2c[nH]c3ccccc23)cc1C,20.3% (active)
